Assay results from PubChem BioAssay (NCATS).
“And” between values parts separate entries of the source, which are not always exact repeats. Equal values may be shown once. Results filed as inconclusive are left out. Entries that show only a call come without a potency. The source holds several records for some structures; these can differ, active in one and inactive in another. The source made the active and inactive calls. Calls follow the shape of the dose curve; as a rule, active = well fitted curve in the direction sought with a large enough effect; inconclusive = small, poorly fitted or top-dose-only effect, or another doubt; inactive = no such curve, though single readings can be large; an effect the other way counts as inactive or inconclusive.

How the values were obtained:
[1] = biological target: Cytochrome P450 3A7 (Homo sapiens) (UniProt P24462); experiment: Cytochrome P450 family 3 subfamily A member 7 (CYP3A7) small molecule antagonists: luciferase biochemical qHTS assay (AID 1963596); also: nearly all actives have a fitted effect of over 40% in size
Cytochrome P450 3A7 (Homo sapiens), sequence (P24462 whole entry, looked up): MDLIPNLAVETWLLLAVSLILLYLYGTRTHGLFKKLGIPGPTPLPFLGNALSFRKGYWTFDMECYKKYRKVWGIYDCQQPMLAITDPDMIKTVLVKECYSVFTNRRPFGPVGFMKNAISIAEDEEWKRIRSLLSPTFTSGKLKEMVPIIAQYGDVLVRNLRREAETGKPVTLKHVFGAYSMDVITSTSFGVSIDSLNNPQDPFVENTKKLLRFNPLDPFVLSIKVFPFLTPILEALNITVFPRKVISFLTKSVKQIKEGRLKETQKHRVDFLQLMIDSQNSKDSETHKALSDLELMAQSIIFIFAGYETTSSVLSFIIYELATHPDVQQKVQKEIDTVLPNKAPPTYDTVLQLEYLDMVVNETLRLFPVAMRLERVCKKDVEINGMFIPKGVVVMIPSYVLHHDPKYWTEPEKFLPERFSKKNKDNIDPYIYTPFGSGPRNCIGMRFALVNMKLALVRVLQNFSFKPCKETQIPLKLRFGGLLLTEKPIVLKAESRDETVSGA
How it was run: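 In this luminescent screen, enzyme and proluciferin substrate meet test compound for 10 min before NADPH regeneration solution drives a 1 h room-temperature reaction; detection reagent halts turnover and luminescence is read 20 min later.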

[2] = Viability qHTS for spleen associated tyrosine kinase inhibitor (SYKi) naive MV4-11 cells (AID 1963823); also: nearly all actives have a fitted effect of over 40% in size; also: potency is read from the fitted curve at half-maximal effect
How it was run: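 qHTS, SYK inhibitor-naive MV4-11; 500 cells/well; 72 hr compound exposure, 37 C; CellTiter-Glo added, 10 min RT; luminescence read.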

[3] = Viability qHTS for spleen associated tyrosine kinase inhibitor (SYKi) drug resistant MV4-11 cells (AID 1963824); also: nearly all actives have a fitted effect of over 35% in size; also: potency is read from the fitted curve at half-maximal effect
How it was run: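 SYK-inhibitor-resistant MV4-11 AML cells were seeded at 500 per well onto compound and cultured 72 hours (37 °C, 5% CO2). CellTiter-Glo was then added, and after 10 min at room temperature, luminescence gave viability.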

[4] = Quantitative highthroughput screen to assess conditional lethalithy of NOMO1 cells grown in RPMI1640 with untreated serum (RPMI+s) (AID 1963876); also: nearly all actives have a fitted effect of over 35% in size; also: potency is read from the fitted curve at half-maximal effect
How it was run: (§1)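 Each medium arm—HPLM with 10% dialyzed FBS, or RPMI1640 with 5 mM glucose and 10% untreated or dialyzed FBS—was screened against an 11-point, 3-fold compound titration for 48 h at 37 °C, with CellTiter-Glo luminescence as endpoint.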

[5] = Quantitative highthroughput screen to assess conditional lethalithy of P12 Ichikawa cells grown in Human Plasma-Like Medium with dialyzed fetal bovine serum (HPLM+ds) (AID 1963879); details: Potency: viability; also: nearly all actives have a fitted effect of over 35% in size; also: potency is read from the fitted curve at half-maximal effect; as to Viability: series mostly up to about 46 µM
How it was run: as §1

[6] = Quantitative highthroughput screen to assess conditional lethalithy of P12 Ichikawa cells grown in RPMI1640 with dialyzed fetal bovine serum (RPMI+ds) (AID 1963880); details: Potency: P12-Ichikawa viability; also: nearly all actives have a fitted effect of over 35% in size; also: potency is read from the fitted curve at half-maximal effect
How it was run: as §1

[7] = Quantitative highthroughput screen to assess conditional lethalithy of P12 Ichikawa cells grown in RPMI1640 with untreated serum (RPMI+s) (AID 1963881); details: Potency: viability; also: nearly all actives have a fitted effect of over 35% in size; also: potency is read from the fitted curve at half-maximal effect; as to Viability: series mostly up to about 46 µM
How it was run: as §1

[8] = Cellular viability qHTS for adrenocortical cancer (ACC) cell line SW-13 (AID 1963989); details: SW-13 ACC cells viability, CellTiter-Glo, 48 h; activity (max response): stronger effect = lower value; also: nearly all actives have a fitted effect of over 65% in size; also: potency is read from the fitted curve at half-maximal effect;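 as to activity (max response): cells grown in serum-free medium with ITS supplement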
How it was run: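 IC50 and maximal-response values come from four-parameter logistic fits of titration data. SW-13 cells in serum-free medium received compounds (up to 46 uM final) for 48 h before CellTiter-Glo luminescence.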

[9] = Cellular viability qHTS for adrenocortical cancer (ACC) cell line NCI-H295R (AID 1963990); also: nearly all actives have a fitted effect of over 60% in size; also: potency is read from the fitted curve at half-maximal effect
How it was run: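 Adrenocortical carcinoma cells, suspended at 300 000 cells/mL in serum-free DMEM plus ITS, rested overnight before pin transfer of compound. After two days' incubation, ATP-dependent luminescence was recorded and curve-fitted.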

[10] = Quantitative highthroughput screen to assess conditional lethalithy of NOMO1 cells grown in RPMI1640 with dialyzed fetal bovine serum (RPMI+ds) (AID 1963877); also: nearly all actives have a fitted effect of over 30% in size; also: potency is read from the fitted curve at half-maximal effect; as to Viability: series mostly up to about 46 µM
How it was run: as §1

[11] = Quantitative highthroughput screen to assess conditional lethalithy of SEM cells grown in Human Plasma-Like Medium with dialyzed fetal bovine serum (HPLM+ds) (AID 1963882); also: nearly all actives have a fitted effect of over 35% in size; also: potency is read from the fitted curve at half-maximal effect; as to Viability: series mostly up to about 46 µM
How it was run: as §1

[12] = Quantitative highthroughput screen to assess conditional lethalithy of SEM cells grown in RPMI1640 with unreated serum (RPMI+s) (AID 1963883); also: nearly all actives have a fitted effect of over 35% in size; also: potency is read from the fitted curve at half-maximal effect
How it was run: as §1

[13] = Quantitative highthroughput screen to assess conditional lethalithy of SEM cells grown in RPMI1640 with dialyzed fetal bovine serum (RPMI+ds) (AID 1963884); also: nearly all actives have a fitted effect of over 35% in size; also: potency is read from the fitted curve at half-maximal effect; as to Viability: series mostly up to about 46 µM
How it was run: as §1

[14] = Quantitative highthroughput screen to assess conditional lethalithy of NOMO1 cells grown in Human Plasma-Like Medium with dialyzed fetal bovine serum (HPLM+ds) (AID 1963878); also: nearly all actives have a fitted effect of over 35% in size; also: potency is read from the fitted curve at half-maximal effect
How it was run: as §1

Compound: Cc1cn([C@@H]2C[C@@H](O)[C@H](CO)O2)c(=O)[nH]c1=O
- Potency [1]: inactive
- Potency [2]: inactive
- Potency [3]: inactive
- Potency [4]: inactive
- Potency [5]: 23.5 µM (active)
- Potency [6]: 23.5 µM (active)
- Potency [7]: 26.4 µM (active)
- activity (max response) [8]: -17.5% (inactive)
- Potency [9]: inactive

Compound: COc1cc2c(Nc3ccc(Cl)c(Cl)c3F)ncnc2cc1OCC1C[C@@H]2CN(C)C[C@@H]2C1 (stereo partly drawn)
- Potency [1]: inactive
- Potency [2]: 1.86 µM (active)
- Potency [3]: 2.31 µM (active) and 2.95 µM (active)
- Potency [10]: 23.4 µM (active)
- Potency [5]: 20.9 µM (active)
- Potency [6]: 23.4 µM (active)
- Potency [11]: 14.8 µM (active)
- Potency [12]: 20.9 µM (active)
- Potency [13]: 20.9 µM (active)
- Potency [9]: 7.94 µM (active) and 8.91 µM (active)

Compound: Nc1c2c(nc3ccccc13)CCCC2
- Potency [1]: inactive
- Potency [2]: inactive
- Potency [3]: inactive and 18.6 µM (active)
- Potency [10]: 14.8 µM (active)
- Potency [5]: inactive
- Potency [6]: inactive
- Potency [7]: inactive
- Potency [11]: inactive
- Potency [12]: inactive
- Potency [13]: inactive
- activity (max response) [8]: -1.99% (inactive) and -7.86% (inactive)
- Potency [9]: inactive

Compound: C[C@@H](N)c1ccc(C(=O)Nc2ccnc3[nH]ccc23)cc1
- Potency [1]: inactive
- Potency [2]: 4.17 µM (active)
- Potency [3]: 10.3 µM (active)
- Potency [10]: 18.7 µM (active)
- Potency [6]: inactive
- Potency [8]: 25.1 µM (active)

Compound: CCn1cc(C(=O)O)c(=O)c2cc(F)c(N3CCNCC3)nc21
- Potency [1]: inactive
- Potency [2]: 0.0335 µM (active)
- Potency [3]: 2.66 µM (active)
- Potency [5]: inactive
- Potency [6]: inactive
- Potency [7]: inactive
- Potency [11]: inactive
- Potency [12]: inactive
- Potency [13]: inactive
- activity (max response) [8]: 4.85% (inactive)
- Potency [9]: inactive

Compound: Cn1nnc2c(C(N)=O)ncn2c1=O
- Potency [1]: inactive
- Potency [2]: inactive
- Potency [3]: inactive
- Potency [14]: 18.7 µM (active)
- Potency [11]: 0.332 µM (active)
- Potency [13]: 0.235 µM (active)
- activity (max response) [8]: -0.0469% (inactive) and 5.28% (inactive)
- Potency [9]: inactive

Compound: CS(=O)(=O)N1CCc2c(-c3cnc(N)nc3)nc(N3CCOCC3)nc21
- Potency [1]: inactive
- Potency [2]: 1.86 µM (active)
- Potency [3]: 4.17 µM (active)
- Potency [4]: 8.33 µM (active)
- Potency [5]: inactive
- Potency [12]: 4.69 µM (active)
- Potency [9]: 708 nM (active)

Compound: COC(=O)Nc1nc2ccc(S(=O)c3ccccc3)cc2[nH]1 (stereo not drawn)
- Potency [1]: inactive
- Potency [2]: 16.6 µM (active) and 841 nM (active)
- Potency [3]: 14.8 µM (active) and 668 nM (active)
- Potency [4]: inactive
- Potency [5]: 7.43 µM (active)
- Potency [6]: inactive
- Potency [8]: 8.91 µM (active) and 259 nM (active)
- Potency [9]: 4.47 µM (active) and 259 nM (active)

Compound: CN1CCN(c2c(F)cc3c(=O)c(C(=O)O)cn(CCF)c3c2F)CC1
- Potency [1]: inactive
- Potency [2]: inactive
- Potency [3]: inactive
- Potency [10]: inactive
- Potency [14]: inactive
- Potency [6]: inactive
- Potency [7]: inactive
- Potency [11]: inactive
- Potency [12]: inactive
- Potency [13]: inactive
- activity (max response) [8]: -1.49% (inactive)

Compound: CC12CC3CC(C)(C1)CC(N)(C3)C2
- Potency [1]: inactive
- Potency [2]: inactive
- Potency [3]: 3.76 µM (active)
- Potency [10]: 18.7 µM (active)
- Potency [11]: inactive
- Potency [12]: inactive
- Potency [13]: inactive
- activity (max response) [8]: -3.68% (inactive)
- Potency [9]: inactive

Compound: CNc1nc(Nc2cnn([C@H]3CCN(C4COC4)C[C@@H]3F)c2Cl)ncc1C(F)(F)F
- Potency [1]: inactive
- Potency [2]: 1.3 µM (active)
- Potency [3]: 1.86 µM (active)
- Potency [4]: 1.66 µM (active)
- Potency [13]: 2.34 µM (active)
- activity (max response) [8]: -2.31% (inactive)
- Potency [9]: inactive

Compound: CN(C)CCc1c[nH]c2ccc(C[C@H]3COC(=O)N3)cc12
- Potency [1]: inactive
- Potency [2]: inactive
- Potency [3]: inactive
- Potency [10]: 20.9 µM (active)
- Potency [14]: 13.2 µM (active)
- Potency [5]: 7.43 µM (active)
- Potency [7]: 10.5 µM (active)
- Potency [11]: 9.35 µM (active)
- Potency [12]: 4.69 µM (active)
- Potency [13]: 9.35 µM (active)
- activity (max response) [8]: 12.9% (inactive)
- Potency [9]: inactive

Compound: CN[C@@H](C)C(=O)N[C@H]1CN(C(=O)CC(C)C)CC[C@H]2CC[C@@H](C(=O)NC(c3ccccc3)c3ccccc3)N2C1=O
- Potency [1]: inactive
- Potency [2]: inactive
- Potency [3]: 5.8 µM (active) and 2.35 µM (active)
- Potency [10]: 2.64 µM (active)
- Potency [14]: 1.05 µM (active)
- Potency [5]: 8.33 µM (active)
- Potency [6]: 11.8 µM (active)
- Potency [7]: 8.33 µM (active)
- activity (max response) [8]: -12.1% (inactive)
- Potency [9]: inactive

Compound: COc1cc2c(Nc3ccc(Br)cc3F)ncnc2cc1OCC1CCN(C)CC1
- Potency [1]: inactive
- Potency [2]: inactive and 820 nM (active)
- Potency [3]: inactive and 731 nM (active) and 2.95 µM (active)
- Potency [4]: inactive
- Potency [5]: inactive
- Potency [6]: inactive
- Potency [7]: inactive
- Potency [9]: inactive and 25.1 µM (active)
